Compounds without any hit were thinned out: in the full panel of roughly 83,000, 20% have a hit.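 Growth was measured after 48 h exposure to one concentration of compound in 96-well plates. Values under 10 count as active.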 The source made the active and inactive calls.
The compounds below were run on HOP-62 NSCLC (assay: NCI-60 one-dose screen, 48 h (100 = growth as untreated, 0 = no growth, -100 = all killed)). Details: 10 µM unless noted.

SMILES | growth
O=C(NNC(=O)c1ccc(-n2cc(-c3ccccc3)nn2)cc1)Nc1ccccc1 | 94.8% (inactive)
COc1ccc(-c2csc(N(C(=O)N3CCN(c4cc5c(cc4F)c(=O)c(C(=O)O)cn5C4CC4)CC3)c3ccccc3)n2)cc1 | 9.2% (active)
O=Nc1c(-c2c(O)[nH]c3ncccc23)[nH]c2ccccc12 | 45.9% (inactive)
CCN1CC(=O)N(/N=C2\C(=O)Nc3ccccc32)C1=S | 87% (inactive)
O=C1CC(N2C(=O)/C(=C/C(Cl)=C\c3ccc([N+](=O)[O-])cc3)SC2=S)C(=O)N1c1ccc(Cl)cc1 (stereo unspecified) | 50.4% (inactive)
CN(C)C1CCN(Cc2ccc(NC(=O)c3cncc(C#Cc4cnc(N)c5ncccc45)c3)cc2C(F)(F)F)CC1 | 75.5% (inactive)
Cn1cc(-c2nonc2-c2c[nH]c3ccc(Br)cc23)c2cc(Br)ccc21 | 29.1% (inactive)
C[C@@H]1CCC[C@H]1CC(N)C(=O)O (stereo partly specified) | 107% (inactive)
S=C(Nc1ccc(-c2nc(N3CCOCC3)c3cccn3n2)cc1)Nc1cccnc1 | 46.6% (inactive)
O=C(CN1C(=O)CCC1=O)Nc1ncc(Cc2ccc(F)cc2)s1 | 105% (inactive)
CN1CCN(C(=O)OCc2ccc3c(Cl)cc(Cl)c(O)c3n2)CC1 | 45.9% (inactive)
O=C(O)[C@@H]1c2ccccc2-c2ccccc2[C@H]1C(=O)O | 90.8% (inactive)
Clc1ccc(Sc2cnc(-c3ccccc3)o2)cc1 | 94.4% (inactive)
C=C(C)[C@@H]1CC[C@]2(C(=O)NCC#CCN3CCN(C)CC3)CC[C@]3(C)[C@H](CC[C@@H]4[C@@](C)(CCC#N)[C@H](C(=C)C)CC[C@]43C)[C@@H]12 | 65.6% (inactive)
Cc1ccc(/C=N/Nc2nc(Nc3ccccc3)nc(-n3nc(C)cc3C)n2)cc1 | 73.3% (inactive)
COc1ccc(/C(C)=C(/c2ccc(OCCCN(C)C)cc2)c2ccc(OC(=O)Cc3ccccc3)cc2)cc1 | 83.3% (inactive)
CCOC(=O)C1=C(NC)OCC1=O | 100% (inactive)
C#CCOc1ccc2ncnc(Nc3cccc(NC(=O)C=C)c3)c2c1 | 63.6% (inactive)
COc1cc(-n2cc(-c3cc(O)c(C/C=C(\C)CCC=C(C)C)c(O)c3)nn2)cc2c1O[C@]1(C)CC[C@@H](O)C(C)(C)[C@H]1C2 | -15.1% (active)
N#C/C(=C\c1ccc(Br)cc1)n1nnc2ccc(F)cc21 | 31.4% (inactive)

SMILES | growth
CCN(CC)CCNC(=O)c1cn2ncnc(Oc3ccc(NC(=O)Nc4ccc(Cl)c(C(F)(F)F)c4)c(F)c3)c2c1C | 36.5% (inactive)
Cc1nc(N2CCOCC2)sc1S(N)(=O)=O | 94.5% (inactive)
CC(=O)N(N=Nc1ccccc1)c1cccc2ccccc12 | 90.5% (inactive)
Cc1ccc(-c2nc(N3CCNCC3)c3oc(-c4ccccc4)nc3n2)cc1 | -6.18% (active)
Cc1cc2c(O)c(-c3cc(Cl)ccc3Cl)c3sc(=O)oc3c2cc1C | 87.8% (inactive)
N=C(N)c1ccc(-c2ccc(-c3cc(Cl)cc(Cl)c3)o2)o1 | -72.2% (active)
CC1=Nc2cnc(Nc3ccc(OCCN4CCCCC4)cc3)nc2Nc2ccccc21 | 81.4% (inactive)
Cc1cccnc1NC(=S)Nc1ncccc1C | 109% (inactive)
CN1C(=O)/C(=C/c2ccc(C(=O)Nc3ncc(Cc4ccc(Cl)cc4)s3)cc2)SC1=S | 49.7% (inactive)
COc1ccc(-c2nnc3n(C)c(=O)c4ccccc4n23)cc1N | 23.3% (inactive)
CC1=C(CCC(C)N(C)Cc2ccc(OCCCN3CCCC3)cc2)C(C)(C)CCC1 (stereo unspecified) | 36.6% (inactive)
CCCc1cc(NC)nc(S(=O)(=O)CC)n1 | 110% (inactive)
Cc1cccc(Cl)c1NC(=O)c1ccc2nc(NC(=O)NCCN(C)C)sc2c1 | 60.3% (inactive)
O=c1oc2ccccc2cc1C1=NN=C(SCc2ccccc2)SC1 | 82.9% (inactive)
CC1(c2ccccc2O)NN=C(/N=C/c2cccc([N+](=O)[O-])c2)N1C(Cc1c[nH]c2ccccc12)C(=O)O (stereo unspecified) | 65.8% (inactive)
CC(O)c1cnc(/C=C2\SC(=S)N(Cc3ccccc3)C2=O)s1 (stereo unspecified) | 39% (inactive)
Cc1ccc(CNc2ccc(Cl)cc2NCc2ccc(C)c(O)c2)cc1O | 40.5% (inactive)
NC(=O)c1c(NC(=O)c2ccccc2)sc2c1CCC(=O)C2 | 45.1% (inactive)
CCn1c(=S)sc2c(Nc3ccc(F)cc3)nc(-c3cccnc3)nc21 | 47.6% (inactive)
COc1cc(C(=O)n2nc(N3CCN(C)CC3)c3cc(N)ccc32)cc(OC)c1OC | 32.5% (inactive)

What follows are compounds tested on NCI-H460 lung in the same assay as above. Details: 10 µM unless noted.

SMILES | growth
O=C(NNC(=O)c1ccc(-n2cc(-c3ccccc3)nn2)cc1)Nc1ccccc1 | 109% (inactive)
COc1ccc(-c2csc(N(C(=O)N3CCN(c4cc5c(cc4F)c(=O)c(C(=O)O)cn5C4CC4)CC3)c3ccccc3)n2)cc1 | 3.65% (active)
O=Nc1c(-c2c(O)[nH]c3ncccc23)[nH]c2ccccc12 | 52.2% (inactive)
CCN1CC(=O)N(/N=C2\C(=O)Nc3ccccc32)C1=S | 88.3% (inactive)
O=C1CC(N2C(=O)/C(=C/C(Cl)=C\c3ccc([N+](=O)[O-])cc3)SC2=S)C(=O)N1c1ccc(Cl)cc1 (stereo unspecified) | 74.5% (inactive)
CN(C)C1CCN(Cc2ccc(NC(=O)c3cncc(C#Cc4cnc(N)c5ncccc45)c3)cc2C(F)(F)F)CC1 | 0.477% (active)
Cn1cc(-c2nonc2-c2c[nH]c3ccc(Br)cc23)c2cc(Br)ccc21 | 13.3% (inactive)
C[C@@H]1CCC[C@H]1CC(N)C(=O)O (stereo partly specified) | 102% (inactive)
S=C(Nc1ccc(-c2nc(N3CCOCC3)c3cccn3n2)cc1)Nc1cccnc1 | 43.2% (inactive)
O=C(CN1C(=O)CCC1=O)Nc1ncc(Cc2ccc(F)cc2)s1 | 106% (inactive)
CN1CCN(C(=O)OCc2ccc3c(Cl)cc(Cl)c(O)c3n2)CC1 | 66.8% (inactive)
O=C(O)[C@@H]1c2ccccc2-c2ccccc2[C@H]1C(=O)O | 109% (inactive)
Clc1ccc(Sc2cnc(-c3ccccc3)o2)cc1 | 110% (inactive)
C=C(C)[C@@H]1CC[C@]2(C(=O)NCC#CCN3CCN(C)CC3)CC[C@]3(C)[C@H](CC[C@@H]4[C@@](C)(CCC#N)[C@H](C(=C)C)CC[C@]43C)[C@@H]12 | 26.4% (inactive)
Cc1ccc(/C=N/Nc2nc(Nc3ccccc3)nc(-n3nc(C)cc3C)n2)cc1 | 6.72% (active)
COc1ccc(/C(C)=C(/c2ccc(OCCCN(C)C)cc2)c2ccc(OC(=O)Cc3ccccc3)cc2)cc1 | 70.8% (inactive)
CCOC(=O)C1=C(NC)OCC1=O | 101% (inactive)
C#CCOc1ccc2ncnc(Nc3cccc(NC(=O)C=C)c3)c2c1 | 65.1% (inactive)

SMILES | growth
COc1cc(-n2cc(-c3cc(O)c(C/C=C(\C)CCC=C(C)C)c(O)c3)nn2)cc2c1O[C@]1(C)CC[C@@H](O)C(C)(C)[C@H]1C2 | 10.4% (inactive)
N#C/C(=C\c1ccc(Br)cc1)n1nnc2ccc(F)cc21 | -35.9% (active)
CCN(CC)CCNC(=O)c1cn2ncnc(Oc3ccc(NC(=O)Nc4ccc(Cl)c(C(F)(F)F)c4)c(F)c3)c2c1C | -67% (active)
CC(=O)N(N=Nc1ccccc1)c1cccc2ccccc12 | 55.7% (inactive)
Cc1ccc(-c2nc(N3CCNCC3)c3oc(-c4ccccc4)nc3n2)cc1 | -72.5% (active)
Cc1cc2c(O)c(-c3cc(Cl)ccc3Cl)c3sc(=O)oc3c2cc1C | 34.4% (inactive)
N=C(N)c1ccc(-c2ccc(-c3cc(Cl)cc(Cl)c3)o2)o1 | -78.3% (active)
CN1C(=O)/C(=C/c2ccc(C(=O)Nc3ncc(Cc4ccc(Cl)cc4)s3)cc2)SC1=S | 21.1% (inactive)
COc1ccc(-c2nnc3n(C)c(=O)c4ccccc4n23)cc1N | 13.6% (inactive)
CC1=C(CCC(C)N(C)Cc2ccc(OCCCN3CCCC3)cc2)C(C)(C)CCC1 (stereo unspecified) | 5.81% (active)
CCCc1cc(NC)nc(S(=O)(=O)CC)n1 | 110% (inactive)
Cc1cccc(Cl)c1NC(=O)c1ccc2nc(NC(=O)NCCN(C)C)sc2c1 | 107% (inactive)
O=c1oc2ccccc2cc1C1=NN=C(SCc2ccccc2)SC1 | 112% (inactive)
CC1(c2ccccc2O)NN=C(/N=C/c2cccc([N+](=O)[O-])c2)N1C(Cc1c[nH]c2ccccc12)C(=O)O (stereo unspecified) | 102% (inactive)
Cc1ccc(CNc2ccc(Cl)cc2NCc2ccc(C)c(O)c2)cc1O | 2.22% (active)
NC(=O)c1c(NC(=O)c2ccccc2)sc2c1CCC(=O)C2 | 11.6% (inactive)
CCn1c(=S)sc2c(Nc3ccc(F)cc3)nc(-c3cccnc3)nc21 | 64.5% (inactive)
COc1cc(C(=O)n2nc(N3CCN(C)CC3)c3cc(N)ccc32)cc(OC)c1OC | 38.8% (inactive)

— PubChem BioAssay (NCI)
